# Measurements as given in PubChem BioAssay (NCI).
# Compounds without any hit were thinned out: in the full panel of roughly 79,000, 15% have a hit. Unmarked numbers belong to inactive results. The source made the active and inactive calls. Cut-off read from the data, not from the text of the source: active = growth inhibition above about 70%; inactive = the rest.
# Columns and labels:
# [1] = NCI Yeast Anticancer Drug Screen. Data for the rad52 strain (AID 147);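 note: 0% = growth of vehicle-treated control cultures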; conditions: S. cerevisiae rad52 mutant growth inhibition, active compounds read high
# Outline: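 Genetically altered yeast (DNA damage repair defect) treated with compound; inhibition calculated relative to vehicle.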
# [2] = NCI Yeast Anticancer Drug Screen. Data for the rad50EPP+ strain (AID 151);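 note: 0% = growth of vehicle-treated control cultures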; conditions: S. cerevisiae rad50 mutant strain, active compounds read high
# Outline: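 Strain rad50EPP+; compound exposure; % growth inhibition vs vehicle.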
# [3] = NCI Yeast Anticancer Drug Screen. Data for the mgt1 strain (AID 153); conditions: S. cerevisiae mgt1 mutant growth inhibition, active compounds read high
# Outline: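 Read-out: yeast growth inhibition vs vehicle control. Strain mgt1, drawn from a panel altered in DNA damage repair or cell cycle control.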
# [4] = NCI Yeast Anticancer Drug Screen. Data for the rad50 strain (AID 155);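 note: 0% = growth of vehicle-only cultures of the same strain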; conditions: S. cerevisiae rad50 strain growth inhibition, active compounds read high
# Outline: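 Inhibition values express reduced yeast growth in compound-treated cultures relative to vehicle-treated controls.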
# [5] = NCI Yeast Anticancer Drug Screen. Data for the mec2-1 strain (AID 157); conditions: S. cerevisiae mec2-1 strain, active compounds read high
# Outline: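 Cells of the genetically defined mec2-1 yeast strain are incubated with test compound. Inhibition of growth is calculated against vehicle-treated controls.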
# [6] = NCI Yeast Anticancer Drug Screen. Data for the rad14 strain (AID 159);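 note: 0% = growth of vehicle-treated control cultures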; conditions: S. cerevisiae rad14 strain growth inhibition, active compounds read high
# Outline: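 A mutant yeast strain defective in DNA damage repair is treated with compound; inhibition of its growth is scored against untreated, vehicle-exposed cultures.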
# [7] = NCI Yeast Anticancer Drug Screen. Data for the sgs1 mgt1 strain (AID 161);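 note: 0% = growth of cultures given vehicle only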; conditions: S. cerevisiae sgs1 mgt1 strain, active compounds read high
# Outline: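 Inhibition of yeast growth, normalised to vehicle-treated controls, is reported for a strain bearing genetic alterations in DNA damage repair.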
# [8] = NCI Yeast Anticancer Drug Screen. Data for the CLN2oe strain (AID 163);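 note: 0% = growth of vehicle-only control cultures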; conditions: S. cerevisiae CLN2oe strain, active compounds read high
# Outline: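 Strain altered in cell-cycle control, incubated with compound; growth compared to solvent-treated controls.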
# [9] = NCI Yeast Anticancer Drug Screen. Data for the cln2 rad14 strain (AID 165);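 note: 0% = growth equal to vehicle treated cultures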; conditions: S. cerevisiae cln2 rad14 strain, active compounds read high
# Outline: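 The screen exposed genetically defined yeast (cln2 rad14) to test compounds and scored growth inhibition relative to vehicle-treated controls.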
# [10] = NCI Yeast Anticancer Drug Screen. Data for the bub3 strain (AID 167); conditions: S. cerevisiae bub3 mutant strain, active compounds read high
# Outline: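 Steps: expose the mutant yeast strain to compound; grow alongside vehicle-treated cultures; measure growth; express inhibition against the vehicle cultures.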
# [11] = NCI Yeast Anticancer Drug Screen. Data for the wt2 strain (AID 169);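 note: 0% = growth of vehicle-treated yeast cultures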; conditions: S. cerevisiae wt2 strain growth inhibition, active compounds read high
# Outline: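 Steps: yeast strain treated with compound; growth recorded; inhibition calculated relative to cultures given vehicle alone.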
# [12] = NCI Yeast Anticancer Drug Screen. Data for the mlh1 strain (AID 171);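 note: 0% = growth of vehicle-treated control cultures of the same strain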; conditions: S. cerevisiae mlh1 strain growth inhibition, active compounds read high
# Outline: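 Yeast screen: mutant strain plus compound, growth scored against vehicle control wells.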
# [13] = NCI Yeast Anticancer Drug Screen. Data for the sgs1 strain (AID 173);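 note: 0% = growth of vehicle-only control cultures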; conditions: S. cerevisiae sgs1 mutant, active compounds read high
# Outline: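 Inhibition of yeast growth served as the measure. The mutant strain was treated with each compound, and growth was normalised to cultures receiving vehicle alone.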
# [14] = NCI Yeast Anticancer Drug Screen. Data for the mlh1 rad18 strain (AID 175); conditions: S. cerevisiae mlh1 rad18 strain growth inhibition, active compounds read high
# Outline: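 Compound-treated yeast growth, normalised to vehicle controls. Strain bears defined DNA repair mutations.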
# [15] = NCI Yeast Anticancer Drug Screen. Data for the rad18 strain (AID 177); conditions: S. cerevisiae rad18 mutant growth inhibition, active compounds read high
# Outline: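 Inhibition values reflect reduced yeast growth compared with vehicle-treated controls, using a strain engineered with a DNA damage repair defect.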
# [16] = NCI Yeast Anticancer Drug Screen. Data for the wt1 strain (AID 149);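 note: 0% = growth of vehicle-treated wt1 cultures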; conditions: S. cerevisiae wt1 strain (SPY 50644) growth inhibition, active compounds read high
# Outline: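 Compounds are added to wt1 yeast cultures. Growth is then measured. Inhibition is expressed relative to vehicle-treated controls.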
# [17] = at 5.0 µM (retest, dose inferred, filed as 0.5)
# [18] = at 50.0 µM (retest, dose inferred, filed as 5.0)
compound,measurement,setting,value
Cc1ccc(Cl)c2[nH]c(-c3ccccc3)cc(=O)c12,growth inhibition,[1]; at 1.2 µM,-1%
same,growth inhibition,[1]; at 3.7 µM,-1%
same,growth inhibition,[1]; at 11.0 µM,1%
same,growth inhibition,[1]; at 33.0 µM,2%
same,growth inhibition,[1]; at 100.0 µM,3%
same,growth inhibition,[2]; at 1.2 µM,1%
same,growth inhibition,[2]; at 3.7 µM,2%
same,growth inhibition,[2]; at 11.0 µM,6%
same,growth inhibition,[2]; at 33.0 µM,9%
same,growth inhibition,[2]; at 100.0 µM,6%
same,growth inhibition,[3]; at 1.2 µM,-5%
same,growth inhibition,[3]; at 3.7 µM,-3%
same,growth inhibition,[3]; at 11.0 µM,19%
same,growth inhibition,[3]; at 33.0 µM,-25%
same,growth inhibition,[3]; at 100.0 µM,-4%
same,growth inhibition,[4]; at 1.2 µM,-1%
same,growth inhibition,[4]; at 3.7 µM,0%
same,growth inhibition,[4]; [17],-10%
same,growth inhibition,[4]; at 11.0 µM,-29%
same,growth inhibition,[4]; at 33.0 µM,0%
same,growth inhibition,[4]; [18],13%
same,growth inhibition,[4]; at 50.0 µM,29.2%
same,growth inhibition,[4]; at 100.0 µM,0%
same,growth inhibition,[5]; at 1.2 µM,0%
same,growth inhibition,[5]; at 3.7 µM,-3%
same,growth inhibition,[5]; [17],-11%
same,growth inhibition,[5]; at 11.0 µM,0%
same,growth inhibition,[5]; at 33.0 µM,-2%
same,growth inhibition,[5]; [18],10%
same,growth inhibition,[5]; at 50.0 µM,40.6%
same,growth inhibition,[5]; at 100.0 µM,0%
same,growth inhibition,[6]; at 1.2 µM,-2%
same,growth inhibition,[6]; at 3.7 µM,-6%
same,growth inhibition,[6]; at 11.0 µM,-2%
same,growth inhibition,[6]; at 33.0 µM,-12%
same,growth inhibition,[6]; at 100.0 µM,1%
same,growth inhibition,[7]; [17],-28%
same,growth inhibition,[7]; [18],12%
same,growth inhibition,[7]; at 50.0 µM,55.5%
same,growth inhibition,[8]; at 1.2 µM,0%
same,growth inhibition,[8]; at 3.7 µM,-5%
same,growth inhibition,[8]; at 11.0 µM,-1%
same,growth inhibition,[8]; at 33.0 µM,-5%
same,growth inhibition,[8]; at 100.0 µM,1%
same,growth inhibition,[9]; [17],-9%
same,growth inhibition,[9]; [18],-2%
same,growth inhibition,[9]; at 50.0 µM,13.4%
same,growth inhibition,[10]; at 1.2 µM,-2%
same,growth inhibition,[10]; at 3.7 µM,-2%
same,growth inhibition,[10]; [17],-17%
same,growth inhibition,[10]; at 11.0 µM,7%
same,growth inhibition,[10]; at 33.0 µM,0%
same,growth inhibition,[10]; [18],93% (active)
same,growth inhibition,[10]; at 50.0 µM,72% (active)
same,growth inhibition,[10]; at 100.0 µM,2%
same,growth inhibition,[11]; at 1.2 µM,-2%
same,growth inhibition,[11]; at 3.7 µM,-1%
same,growth inhibition,[11]; at 11.0 µM,-1%
same,growth inhibition,[11]; at 33.0 µM,-1%
same,growth inhibition,[11]; at 100.0 µM,-1%
same,growth inhibition,[12]; at 1.2 µM,0%
same,growth inhibition,[12]; at 3.7 µM,-2%
same,growth inhibition,[12]; at 11.0 µM,-4%
same,growth inhibition,[12]; at 33.0 µM,-2%
same,growth inhibition,[12]; at 100.0 µM,0%
same,growth inhibition,[13]; at 1.2 µM,-3%
same,growth inhibition,[13]; at 3.7 µM,-4%
same,growth inhibition,[13]; at 11.0 µM,-4%
same,growth inhibition,[13]; at 33.0 µM,-3%
same,growth inhibition,[13]; at 100.0 µM,0%
same,growth inhibition,[14]; [17],-18%
same,growth inhibition,[14]; [18],94% (active)
same,growth inhibition,[14]; at 50.0 µM,62.8%
same,growth inhibition,[15]; at 1.2 µM,-5%
same,growth inhibition,[15]; at 3.7 µM,-1%
same,growth inhibition,[15]; at 11.0 µM,-6%
same,growth inhibition,[15]; at 33.0 µM,-24%
same,growth inhibition,[15]; at 100.0 µM,14%
Cc1ccc2[nH]c3c(C)c4cc[n+](C)cc4c(C)c3c2c1,growth inhibition,[1]; at 1.2 µM,25%
same,growth inhibition,[1]; at 3.7 µM,14%
same,growth inhibition,[1]; at 11.0 µM,34%
same,growth inhibition,[1]; at 33.0 µM,89% (active)
same,growth inhibition,[1]; at 100.0 µM,97% (active)
same,growth inhibition,[16]; at 1.2 µM,-6%
same,growth inhibition,[16]; at 3.7 µM,-12%
same,growth inhibition,[16]; at 11.0 µM,-10%
same,growth inhibition,[16]; at 33.0 µM,6%
same,growth inhibition,[16]; at 100.0 µM,79% (active)
same,growth inhibition,[2]; at 1.2 µM,35%
same,growth inhibition,[2]; at 3.7 µM,21%
same,growth inhibition,[2]; at 11.0 µM,31%
same,growth inhibition,[2]; at 33.0 µM,49%
same,growth inhibition,[2]; at 100.0 µM,88% (active)
same,growth inhibition,[4]; at 1.2 µM,12%
same,growth inhibition,[4]; at 3.7 µM,16%
same,growth inhibition,[4]; [17],22%
same,growth inhibition,[4]; at 11.0 µM,26%
same,growth inhibition,[4]; at 33.0 µM,83% (active)
same,growth inhibition,[4]; [18],91% (active)
same,growth inhibition,[4]; at 50.0 µM,85.6% (active)
same,growth inhibition,[4]; at 100.0 µM,95% (active)
same,growth inhibition,[5]; at 1.2 µM,-2%
same,growth inhibition,[5]; at 3.7 µM,19%
same,growth inhibition,[5]; [17],15%
same,growth inhibition,[5]; at 11.0 µM,8%
same,growth inhibition,[5]; at 33.0 µM,55%
same,growth inhibition,[5]; [18],71% (active)
same,growth inhibition,[5]; at 50.0 µM,79.8% (active)
same,growth inhibition,[5]; at 100.0 µM,94% (active)
same,growth inhibition,[7]; [17],13%
same,growth inhibition,[7]; [18],8%
same,growth inhibition,[7]; at 50.0 µM,85.7% (active)
same,growth inhibition,[8]; at 1.2 µM,42%
same,growth inhibition,[8]; at 3.7 µM,37%
same,growth inhibition,[8]; at 11.0 µM,36%
same,growth inhibition,[8]; at 33.0 µM,63%
same,growth inhibition,[8]; at 100.0 µM,95% (active)
same,growth inhibition,[9]; [17],30%
same,growth inhibition,[9]; [18],37%
same,growth inhibition,[9]; at 50.0 µM,62.3%
same,growth inhibition,[10]; at 1.2 µM,10%
same,growth inhibition,[10]; at 3.7 µM,24%
same,growth inhibition,[10]; [17],12%
same,growth inhibition,[10]; at 11.0 µM,23%
same,growth inhibition,[10]; at 33.0 µM,51%
same,growth inhibition,[10]; [18],81% (active)
same,growth inhibition,[10]; at 50.0 µM,65.6%
same,growth inhibition,[10]; at 100.0 µM,95% (active)
same,growth inhibition,[12]; at 1.2 µM,7%
same,growth inhibition,[12]; at 3.7 µM,25%
same,growth inhibition,[12]; at 11.0 µM,14%
same,growth inhibition,[12]; at 33.0 µM,61%
same,growth inhibition,[12]; at 100.0 µM,94% (active)
same,growth inhibition,[13]; at 1.2 µM,1%
same,growth inhibition,[13]; at 3.7 µM,-21%
same,growth inhibition,[13]; at 11.0 µM,22%
same,growth inhibition,[13]; at 33.0 µM,54%
same,growth inhibition,[13]; at 100.0 µM,93% (active)
same,growth inhibition,[14]; [17],14%
same,growth inhibition,[14]; [18],72% (active)
same,growth inhibition,[14]; at 50.0 µM,-26.9%
same,growth inhibition,[15]; at 1.2 µM,-11%
same,growth inhibition,[15]; at 3.7 µM,-1%
same,growth inhibition,[15]; at 11.0 µM,1%
same,growth inhibition,[15]; at 33.0 µM,37%
same,growth inhibition,[15]; at 100.0 µM,93% (active)
